Screens (PubChem)
Shown are actives, neighbours in structure and some others; about 2.9% of the full set was active somewhere.
NadD inh: inhibitors of S. aureus NadD, primary screen, biochemical, colorimetric, uHTS; Nicotinate-nucleotide adenylyltransferase NadD (Staphylococcus aureus N315); inhibition, % at 20 µM; hit rate 0.78% among 360,000; AID 602399, 2012; purified NadD enzyme, colorimetric absorbance read-out; in the data active = inhibition above about 26%
H9c2 protect: cardioprotection against H2O2-induced cell death, primary screen, uHTS, H9c2 cells, ATPLite luminescence; H9c2 cardiomyocytes, H2O2 injury protection, 2 h; protection from H2O2 cell death, % at 20 µM; hit rate 0.63% among 360,000;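 active = compounds giving at least 50% protection of heart cells from peroxide-induced death in the single-dose screen, raw or plate-pattern-corrected value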;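 also: 0% = DMSO wells with peroxide and 100% = DMSO wells without peroxide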
H9c2 TAG inh: inhibitors of triacylglycerol accumulation, primary screen, cell-based, uHTS, fluorescence, H9c2. H9c2 cells, Nile Red lipid (TAG) fluorescence; cells loaded with 200 µM oleic acid. inhibition, % at 12.5 µM. hit rate 0.66% among 230,000;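 active = pattern-corrected inhibition of lipid staining of at least 50% with the nuclear-stain viability signal not falling by more than 50%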;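 also: 0% = DMSO wells and 100% = triacsin C control wells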
A3A deaminase: APOBEC3A ssDNA deaminase inhibitors, primary screen, selectivity assay for APOBEC3G inhibitor project, biochemical, FAM/TAMRA oligo cleavage fluorescence. inhibition, % at 20 µM. hit rate 0.41% among 330,000. AID 493011, 2011. recombinant A3A, FAM/TAMRA ssDNA deamination fluorescence;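 active = at least 40% inhibition at 20 µM here, with at most 30% in a related deaminase screen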;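 also: plate controls were A3A with DMSO for no effect and wells lacking A3A enzyme for full effect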
Target sequence (P31941 whole entry, looked up): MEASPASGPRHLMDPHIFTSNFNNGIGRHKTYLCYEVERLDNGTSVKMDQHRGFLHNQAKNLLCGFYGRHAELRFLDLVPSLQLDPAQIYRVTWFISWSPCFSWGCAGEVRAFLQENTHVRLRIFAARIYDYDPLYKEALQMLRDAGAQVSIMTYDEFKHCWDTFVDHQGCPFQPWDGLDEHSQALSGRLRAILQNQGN
PfG6PD inh: PfG6PD enzyme inhibitors, primary screen, biochemical, fluorescence intensity, uHTS. hit rate 0.78% among 350,000. PfGluPho enzyme, NADPH resazurin-diaphorase fluorescence. inhibition, % at 20 µM. glucose-6-phosphate dehydrogenase-6-phosphogluconolactonase (Plasmodium falciparum 3D7);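 active = inhibition reaching at least a set limit at 20 µM in the primary screen, cut at about 59% in these data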;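 also: 0% = DMSO wells with substrate and 100% = DMSO wells lacking glucose-6-phosphate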
A3G deaminase: APOBEC3G DNA deaminase inhibitors, primary screen, biochemical, fluorescence, single-stranded DNA substrate, uHTS | DNA dC->dU-editing enzyme APOBEC-3G (Homo sapiens), Q9HC16 | hit rate 0.28% among 330,000 | inhibition, % at 20 µM | recombinant A3G, ssDNA deamination FAM/TAMRA fluorescence;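 active = inhibition of at least 40% at 20 µM, with no more than 30% in the related APOBEC3A deaminase screen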;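 also: plate controls were DMSO wells with A3G for no effect and wells lacking A3G enzyme for full effect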
Target sequence (Q9HC16 whole entry, looked up): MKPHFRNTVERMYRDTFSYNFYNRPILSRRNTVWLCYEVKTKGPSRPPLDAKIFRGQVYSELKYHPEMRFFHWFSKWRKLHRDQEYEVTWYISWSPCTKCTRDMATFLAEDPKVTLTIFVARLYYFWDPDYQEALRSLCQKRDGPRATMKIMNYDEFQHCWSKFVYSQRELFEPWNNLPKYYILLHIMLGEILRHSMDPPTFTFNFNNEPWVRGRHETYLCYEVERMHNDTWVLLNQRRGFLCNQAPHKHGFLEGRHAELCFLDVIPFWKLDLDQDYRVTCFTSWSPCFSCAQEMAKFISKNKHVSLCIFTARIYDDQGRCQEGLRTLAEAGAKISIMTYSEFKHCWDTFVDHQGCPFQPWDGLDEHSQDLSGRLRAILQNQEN
PfGluPho conf: PfG6PD inhibitors, hit retest, confirmation, biochemical, fluorescence intensity, single concentration. shares compounds with PfG6PD inh. recombinant PfGluPho, NADPH-diaphorase-resazurin fluorescence. inhibition, % at 20 µM. hit rate 34% among 2,400. AID 504753, 2011;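 active = inhibition of at least 50% at 20 µM in any single replicate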;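 also: 0% = DMSO with substrate and 100% = DMSO lacking glucose-6-phosphate substrate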
Diaphorase 10uM: diaphorase inhibitors and chemical oxidizers, confirmation, counter-screen for P. falciparum G6PD inhibitor project, biochemical, fluorescence intensity, 10 µM NADPH; diaphorase-coupled resazurin reduction, NADPH 10 uM; shares compounds with PfG6PD inh; inhibition, % at 20 µM; hit rate 39% among 820;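 active = average inhibition reaching 50% or more with the compound at 20 µM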;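 also: resorufin red fluorescence formed as diaphorase reduces resazurin using NADPH; 0% = DMSO with enzyme and 100% = DMSO without enzyme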
Diaph ctr 30uM: diaphorase inhibitors and chemical oxidizers, confirmation, counter-screen for P. falciparum G6PD inhibitor project, biochemical, fluorescence intensity, 30 µM NADPH; shares compounds with PfG6PD inh; Diaphorase/resazurin coupled assay, resorufin fluorescence; inhibition, % at 20 µM; hit rate 29% among 820; AID 504863, 2011;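 active = inhibition averaging 50% or more, tested at 20 µM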;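 also: 0% = DMSO with enzyme and 100% = DMSO wells lacking diaphorase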
An asterisk follows results filed as active; . = no result given.

SMILES	NadD inh	H9c2 protect	H9c2 TAG inh	A3A deaminase	PfG6PD inh	A3G deaminase	PfGluPho conf	others
COC1OC(c2ccccc2)=C(c2cnc(N)nc2)c2ccc(F)cc21 (stereo unspecified)	-3	.	.	.	.	.	.
COc1cccc(C(C)NC(=O)Cc2cccs2)c1 (stereo unspecified)	7	4	4	-6	3	-4	.
COc1ccccc1-n1c(SCC(=O)NCc2ccc3c(c2)OCO3)nc2cc([N+](=O)[O-])ccc21	8	107*	.	0	95*	-2	48
C[C@H](NC(=O)c1cc2c(cn1)[nH]c1ccccc12)C(=O)O	0	-7	.	2	98*	37	62*	Diaphorase 10uM=-4;Diaph ctr 30uM=-11
CCC(=O)Nc1ccc(N2CCOCC2)c(S(=O)(=O)Nc2ccc(Cl)cc2)c1	16	16	12	2	61*	37	36
CCCOc1ccc2oc(=O)c3c(c2c1)CCCN3C(=O)CN1CCc2ccccc2C1	22	-4	20	0	60*	-3	27
CC(=O)Nc1ccc(S(=O)(=O)N(C)CC(=O)OCC(=O)Nc2cc(C)on2)cc1	-1	0	-12	3	1	-6	.
S=C1NCCOCCOCCOCCNC(=S)N2CCOCCOCCN1CCOCCOCC2	-1	5	17	-3	3	-7	.
N#Cc1c(NC(=O)c2nc3ncccn3n2)sc2c1CCCCC2	1	-18	-14	0	-24	-1	.
CCNc1cc2c(cc1O)CCC1C2CCC2(C)C(O)CCC12 (stereo unspecified)	3	48	4	.	80*	.	50*	Diaphorase 10uM=-7;Diaph ctr 30uM=-8
CC1=C(C)CS(=O)N(S(=O)(=O)c2ccc(Cl)cc2)C1 (stereo unspecified)	16	-3	.	-9	60*	8	49*	Diaphorase 10uM=2;Diaph ctr 30uM=3
COc1cc(/C=C/C(=O)c2ccc([N+](=O)[O-])o2)ccc1O	0	-10	116	3	77*	-6	60*	Diaphorase 10uM=40;Diaph ctr 30uM=35
COc1ccc(O)c(/C=c2/sc3nc4cc(C)c(C)cc4n3c2=O)c1	13	5	14	0	68*	0	33
CCc1c(C)nc2ccc(Br)cc2c1SCCC#N	-3	0	-9	1	21	3	.
O=C(Cn1[nH]c(=O)c2ccccc2c1=O)Nc1ccc2c(c1)CCC2	4	29	-7	3	21	-2	.
O=C1C=CC(=O)N1CCCCCCCCCCN1C(=O)C=CC1=O	13	-10	-4	.	84*	.	55*	Diaphorase 10uM=-20;Diaph ctr 30uM=-25
CC1=CC(C)(C)N2C(=O)C3(NCCc4c3[nH]c3ccccc43)c3cccc1c32 (stereo unspecified)	0	0	32	5	2	8	.
Cc1ccc(S(=O)(=O)NNc2nc3ccccc3nc2C(F)(F)F)cc1	-5	14	9	-4	65*	33	20
COc1cccc(C(=O)Nc2nnc(C(C)C)s2)c1	-5	-10	22	-1	91*	-8	56*	Diaphorase 10uM=59*;Diaph ctr 30uM=45
CC1CCN(CC(=O)N2CCCc3c2c(=O)oc2ccc(OCc4ccccc4)cc32)CC1	3	-26	8	0	9	-3	.
CCOC(=O)c1c(C)[nH]c(C)c1C(=O)COC(=O)c1cccs1	-2	3	-2	5	60*	12	14
O=C(NCCC(=O)N1CCc2ccccc21)c1ccco1	-1	-4	.	-4	-14	-12	.
CC(=O)Nc1cccc(-c2csc(C(O)c3cccc(Cl)c3)n2)c1 (stereo unspecified)	-8	-8	-9	.	.	.	.
COC(=O)c1c(NS(=O)(=O)c2ccccc2)csc1C	-6	6	-3	-4	91*	-5	78*	Diaphorase 10uM=72*;Diaph ctr 30uM=56*
COc1cccc(Nc2nc(C(N)Cc3ccc(Cl)cc3)cs2)n1 (stereo unspecified)	13	-13	23	.	.	.	.
SMILES	NadD inh	H9c2 protect	H9c2 TAG inh	A3A deaminase	PfG6PD inh	A3G deaminase	PfGluPho conf	others
Cc1ccsc1CN(C)CC(=O)Nc1ccccc1C(=O)NC1CC1	-7	2	-34	-4	9	-8	.
CCOc1ccccc1NC(=O)CCCNC(=O)Cn1cnc2sc(C)c(C)c2c1=O	2	4	.	-3	67*	-13	45
COc1cc2c(cc1OC)C(c1ccccc1Cl)N(C)CC2 (stereo unspecified)	5	2	.	-7	9	-9	.
CCc1ccc(NC(=O)CN(C(=O)N2CCN(CC)CC2)S(=O)(=O)c2ccc(C)cc2)cc1	-1	1	-12	-3	-2	-10	.
CCNC(=O)C1(C)CCCN(C(=O)c2cc(-c3cccs3)oc2C)C1 (stereo unspecified)	-1	-21	13	.	.	.	.
O=S(=O)(Cc1ccccc1)N(O)c1ccccc1	4	8	.	-6	86*	-4	84*	Diaphorase 10uM=74*;Diaph ctr 30uM=53*
COc1ccc2[nH]cc(C(=O)CN3CC(C)CC(C)C3)c2c1 (stereo unspecified)	-2	6	.	-1	0	-5	.
c1ccc(Cc2nnc3n2N=C(c2ccccc2)CS3)cc1	9	-20	-5	-4	61*	-7	22
CCOC(=O)c1cnc(NCc2ccccc2)nc1C	1	-3	.	-4	-17	-4	.
NC(=O)c1ncn([C@@H]2O[C@H](CNCc3ccc(OCC(=O)Nc4ccccn4)cc3)[C@@H](O)[C@H]2O)n1	9	4	0	.	-14	.	.
CC(C)(C)Nc1nc(-c2ccc3c(c2)CCN3C(=O)C2CC2)cs1	11	-4	.	-3	70*	-10	17
CC1=CNC(=O)CC(C)(C)C1	4	4	.	.	.	.	.
CCCCCCCCCCCCCCCC[N+](C)(C)CCN(Cc1ccc(OC)cc1)c1ncccn1	75*	-47	121	6	64*	-3	14
COc1ccc(N2CC(O)=C(c3nc4ccccc4s3)C2=N)c(OC)c1	15	3	13	-1	64*	-1	43
O=C(CC(=O)Nc1cccc(Cl)c1)N/N=C\c1ccccc1	2	-9	.	-7	84*	-8	41
O=C(/C=C1\C(=O)Nc2ccccc21)/C=C1\C(=O)Nc2ccccc21	25	-14	.	.	81*	.	41
